PubChem BioAssay (Tox21)
Inconclusive results are not listed. Calls of active or inactive are those of the source. Unless noted, the call rests on the fitted dose curve.

What was measured:
[1] = Nuclear factor erythroid 2-related factor 2/antioxidant responsive element (Nrf2/ARE) small molecule agonists: qHTS cell viability counter screen in human keratinocytes (AID 1919968; active means well fitted curve in the direction sought with a large enough effect in the repeat runs; an effect the other way counts as inactive or inconclusive; further: nearly all actives have a fitted effect of over 55% in size)
Outline: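 After a 5 h attachment period, ARE-reporter keratinocytes were dosed with compounds in DMSO and then cultured 23 h at 37 C. Cell viability came from CellTiter-Fluor signal read after a further 1 h.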

[2] = molecular target: Gonadotropin-releasing hormone receptor (Homo sapiens) (UniProt P30968); experiment: Human gonadotropin-releasing hormone receptor (GnRHR) small molecule agonists, calcium flux assay in GnRHR-HEK293 cells (AID 1920063); further: nearly all actives have a fitted effect of over 35% in size
Outline: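 We seeded human GnRHR-expressing HEK293 cells for 18 hours, loaded them with calcium dye for an hour at 37 C, added test compounds, and recorded fluorescence intensity kinetically for three minutes.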

[3] = molecular target: KiSS-1 receptor (Homo sapiens) (UniProt Q969F8); experiment: Human kisspeptin (KISS1R) small molecule agonists, calcium flux assay in KISS1R-HEK293 cells (AID 1920064; active means well fitted curve in the direction sought with a large enough effect in the repeat runs; an effect the other way counts as inactive or inconclusive)
Outline: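 Kinetic calcium assay, 1 s sampling over 3 min at Ex/Em 480/540, in HEK293 cells engineered with human KISS1R; compounds delivered in DMSO after 1 h dye loading.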

[4] = G protein-coupled receptor (GPCR) small molecule agonists, calcium flux assay: HEK293 wild type cell line counter screen (AID 1920065)
Outline: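 Calcium-sensitive dye, loaded 1 h at 37 C into cells cultured 18 h, reports compound-evoked calcium release as fluorescence (Ex/Em 480/540), measured over 3 min. Agonist mode; 15-point titrations, triplicate.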

[5] = p53 small molecule agonists, cell-based qHTS assay with human liver microsomes (AID 1963577)
Outline: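 Cells carrying a p53-responsive bla reporter were rested 5 h (37 C, 5% CO2) before compound transfer. Human liver microsomes plus NADPH, 0.5 mg/mL final apiece, supplied metabolism during the 16 h 37 C exposure.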

[6] = p53 small molecule agonists, cell-based qHTS assay with human liver microsomes: qHTS cell viability counter screen (AID 1963579); further: nearly all actives have a fitted effect of over 45% in size
Outline: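 Seed p53RE-bla cells at 4,000 per well; incubate 5 h at 37 C; add compound, human liver microsomes and NADPH; incubate 16 h at 37 C; add CellTiter-Glo; after 30 min at room temperature, read luminescence.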

[7] = p53 small molecule agonists, cell-based qHTS assay with rat liver microsomes: qHTS cell viability counter screen (AID 1963580); further: nearly all actives have a fitted effect of over 45% in size
Outline: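 p53RE-bla HCT-116 cells were exposed 16 h at 37 C to compounds with rat liver microsomes (0.5 mg/mL) and NADPH (0.5 mg/mL). Viability was measured in the same wells as ATP content by CellTiter-Glo luminescence.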

[8] = p53 small molecule agonists, cell-based qHTS assay: qHTS cell viability counter screen (AID 1963581); further: nearly all actives have a fitted effect of over 45% in size
Outline: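 Following 5 h attachment, HCT-116 p53RE-bla cells took up compound for 16 h at 37 C; the reporter was read with B/G FRET substrate (2 h RT), and viability then via CellTiter-Glo ATP luminescence.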

[9] = molecular target: 5-hydroxytryptamine receptor 2A (Homo sapiens) (UniProt P28223); experiment: 5-hydroxytryptamine receptor 2A (HTR2A) small molecule antagonists, cell-based qHTS assay (AID 1963586); further: nearly all actives have a fitted effect of over 45% in size
Outline: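 Antagonist-mode intracellular calcium assay: DOI (4 nM) added after 5 min compound pre-incubation at room temperature to dye-loaded HTR2A-CHO cells. Fluorescence followed for 3 min, sampled every second.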

[10] = molecular target: 5-hydroxytryptamine receptor 2A (Homo sapiens) (UniProt P28223); experiment: 5-hydroxytryptamine receptor 2A (HTR2A) small molecule agonists, cell-based qHTS assay (AID 1963587); further: nearly all actives have a fitted effect of over 30% in size
Outline: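 CHO cells stably expressing human HTR2A, plated 18 h, loaded with calcium dye 1 h at 37 C. Agonist mode: compounds added and intracellular calcium fluorescence recorded kinetically for 2 min at 1 sec intervals.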

[11] = molecular target: Muscarinic acetylcholine receptor M1 (Homo sapiens) (UniProt P11229); experiment: Cholinergic receptor muscarinic 1 (CHRM1) small molecule antagonists, cell-based qHTS assay (AID 1963588); further: nearly all actives have a fitted effect of over 40% in size
Outline: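 CHRM1-CHO calcium-flux assay, antagonist mode. Cells were seeded 18 h, dye-loaded 1 h at 37 C and given compound for 5 min at RT, then acetylcholine was added at 50nM. FDSS fluorescence was read 3 min; 15 concentrations, three runs.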

[12] = molecular target: Muscarinic acetylcholine receptor M1 (Homo sapiens) (UniProt P11229); experiment: Cholinergic receptor muscarinic 1 (CHRM1) small molecule agonists, cell-based qHTS assay (AID 1963589); further: nearly all actives have a fitted effect of over 35% in size
Outline: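 Measures agonist-induced intracellular calcium rise. Stable human CHRM1 CHO line, 1 h dye load at 37 C, compounds from DMSO, kinetic fluorescence read.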

[13] = cAMP Responsive Elements (CRE) small molecule antagonists, cell-based qHTS assay (AID 1963591; active means well fitted inhibition curve with a large enough effect in the signal ratio in the repeat runs, not every such curve was filed as active; the % refers to the signal ratio)
Outline: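 HEK293T cells carrying a CRE-driven beta-lactamase reporter receive compound and NKH477 (0.25 uM final) for 3 h. Fluorescence from LiveBLAzer B/G FRET substrate is read after 2 h at room temperature.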

[14] = molecular target: Beta-2 adrenergic receptor (Homo sapiens) (UniProt P07550); experiment: Adrenergic beta2 receptor (ADRB2) small molecule antagonists, cell-based qHTS assay (AID 1963592); further: series mostly up to about 92 µM; nearly all actives have a fitted effect of over 50% in size
Outline: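 Cells (CHO, stable ADRB2 overexpression) incubated 18-20hr at 37C; compounds added from DMSO; agonist mix (1nM isoproterenol, 100uM IBMX, 25uM Ro-20-1724) added; 0.5hr RT; d2-cAMP and anti-cAMP-cryptate added; 1hr RT; 665/615 nm read.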

[15] = molecular target: D(2) dopamine receptor (Homo sapiens) (UniProt P14416); experiment: Dopamine D2 receptor (DRD2) small molecule agonists, cell-based qHTS assay (AID 1963594); further: nearly all actives have a fitted effect of over 35% in size
Outline: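 HEK293 cells stably expressing human DRD2, pre-treated with PDE inhibitor Ro20-1724 (0.1 mM final) and compound 10 min at room temperature, then stimulated with NKH477 (200nM […]) for 30 min. cAMP read by HTRF (665/620 nm).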

[16] = molecular target: D(2) dopamine receptor (Homo sapiens) (UniProt P14416); experiment: Dopamine D2 receptor (DRD2) small molecule antagonists, cell-based qHTS assay (AID 1963595; active means well fitted inhibition curve with a large enough effect in the signal ratio in the repeat runs, with a control signal flat; the % refers to the signal ratio)
Outline: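 Stable D2 receptor HEK293 line, 24 h after seeding. Compound preincubated 10 min, then quinpirole (12 nM) with forskolin analogue NKH477 (200 nM), 30 min, room temperature. Detection by time-resolved FRET of cAMP.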

[17] = p53 small molecule agonists, cell-based qHTS assay with rat liver microsomes (AID 1963578)
Outline: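 Fluorescence from a beta-lactamase reporter under a p53 response element was measured after cells had been incubated 16 h at 37 C with test compound and rat liver microsomes plus NADPH (0.5 mg/mL final each).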

[18] = p53 small molecule agonists, cell-based qHTS assay (AID 1963582; active means well fitted activation curve with a large enough effect in the signal ratio in the repeat runs, not every such curve was filed as active; the % refers to the signal ratio)
Outline: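 In this cell-based concentration-response screen, a p53 response element drives beta-lactamase; cells received DMSO-borne compounds after 5 h culture and were incubated a further 16 h before FRET substrate development.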

[19] = cAMP Responsive Elements (CRE) small molecule agonists, cell-based qHTS assay (AID 1963590)
Outline: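 A CRE-responsive beta-lactamase reporter in HEK 293T cells was used. Treatment ran 3 h at 37 C; detection used LiveBLAzer B/G FRET substrate for 2 h at room temperature.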

[20] = molecular target: Beta-2 adrenergic receptor (Homo sapiens) (UniProt P07550); experiment: Adrenergic beta2 receptor (ADRB2) small molecule agonists, cell-based qHTS assay (AID 1963593);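 further: CHO cells stably overexpressing human ADRB2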
Outline: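 CHO cells stably over-expressing ADRB2 were plated overnight at 37C, then dosed with compounds plus a stimulation mix containing 100uM IBMX and 25uM Ro-20-1724 for 0.5hr at room temperature. cAMP was measured by HTRF competition, 1hr.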

Measured: Potency

Chain of 5-hydroxytryptamine receptor 2A (Homo sapiens) (P28223 whole entry, looked up): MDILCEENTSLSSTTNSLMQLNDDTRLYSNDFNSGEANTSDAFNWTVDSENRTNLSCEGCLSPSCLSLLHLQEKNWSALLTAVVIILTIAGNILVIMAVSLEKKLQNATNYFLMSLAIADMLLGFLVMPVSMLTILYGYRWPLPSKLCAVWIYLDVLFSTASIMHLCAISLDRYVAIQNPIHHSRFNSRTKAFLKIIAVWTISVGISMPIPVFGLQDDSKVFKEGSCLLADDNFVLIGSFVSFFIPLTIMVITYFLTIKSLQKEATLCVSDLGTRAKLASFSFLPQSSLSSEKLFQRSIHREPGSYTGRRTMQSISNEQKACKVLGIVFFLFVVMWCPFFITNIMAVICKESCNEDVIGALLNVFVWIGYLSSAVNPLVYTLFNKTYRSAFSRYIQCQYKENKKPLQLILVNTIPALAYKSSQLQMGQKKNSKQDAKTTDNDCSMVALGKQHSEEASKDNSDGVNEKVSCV
Chain of KiSS-1 receptor (Homo sapiens) (Q969F8 whole entry, looked up): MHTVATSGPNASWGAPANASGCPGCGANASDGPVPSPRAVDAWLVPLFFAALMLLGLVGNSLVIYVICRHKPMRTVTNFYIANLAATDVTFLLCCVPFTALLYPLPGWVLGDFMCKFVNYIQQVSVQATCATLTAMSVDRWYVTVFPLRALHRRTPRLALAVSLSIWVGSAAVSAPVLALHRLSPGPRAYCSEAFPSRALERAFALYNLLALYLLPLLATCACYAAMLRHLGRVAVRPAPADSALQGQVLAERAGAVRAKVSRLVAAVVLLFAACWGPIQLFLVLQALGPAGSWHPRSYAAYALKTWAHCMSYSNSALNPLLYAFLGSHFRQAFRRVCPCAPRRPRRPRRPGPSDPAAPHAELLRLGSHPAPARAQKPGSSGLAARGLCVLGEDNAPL
Chain of D(2) dopamine receptor (Homo sapiens) (P14416 whole entry, looked up): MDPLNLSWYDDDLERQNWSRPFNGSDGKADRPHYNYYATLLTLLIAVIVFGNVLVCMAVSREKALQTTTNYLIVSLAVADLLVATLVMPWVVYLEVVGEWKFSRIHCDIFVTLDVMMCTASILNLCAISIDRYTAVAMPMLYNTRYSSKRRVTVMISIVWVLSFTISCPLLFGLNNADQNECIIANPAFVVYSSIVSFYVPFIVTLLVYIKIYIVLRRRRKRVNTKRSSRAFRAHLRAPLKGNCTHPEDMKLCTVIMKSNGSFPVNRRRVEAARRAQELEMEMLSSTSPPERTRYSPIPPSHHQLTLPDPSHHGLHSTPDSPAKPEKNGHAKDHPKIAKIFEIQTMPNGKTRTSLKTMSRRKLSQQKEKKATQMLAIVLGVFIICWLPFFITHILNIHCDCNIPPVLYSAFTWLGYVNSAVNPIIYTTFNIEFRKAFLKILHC
Chain of Gonadotropin-releasing hormone receptor (Homo sapiens) (P30968 whole entry, looked up): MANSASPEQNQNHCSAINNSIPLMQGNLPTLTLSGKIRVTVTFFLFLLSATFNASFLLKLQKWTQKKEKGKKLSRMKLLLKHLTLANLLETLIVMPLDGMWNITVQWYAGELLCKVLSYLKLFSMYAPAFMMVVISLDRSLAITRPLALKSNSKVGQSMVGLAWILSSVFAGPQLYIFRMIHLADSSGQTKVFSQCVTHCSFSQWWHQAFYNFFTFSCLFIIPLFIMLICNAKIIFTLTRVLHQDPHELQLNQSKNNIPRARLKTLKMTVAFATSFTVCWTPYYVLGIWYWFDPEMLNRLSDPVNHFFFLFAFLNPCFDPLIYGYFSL
Chain of Beta-2 adrenergic receptor (Homo sapiens) (P07550 whole entry, looked up): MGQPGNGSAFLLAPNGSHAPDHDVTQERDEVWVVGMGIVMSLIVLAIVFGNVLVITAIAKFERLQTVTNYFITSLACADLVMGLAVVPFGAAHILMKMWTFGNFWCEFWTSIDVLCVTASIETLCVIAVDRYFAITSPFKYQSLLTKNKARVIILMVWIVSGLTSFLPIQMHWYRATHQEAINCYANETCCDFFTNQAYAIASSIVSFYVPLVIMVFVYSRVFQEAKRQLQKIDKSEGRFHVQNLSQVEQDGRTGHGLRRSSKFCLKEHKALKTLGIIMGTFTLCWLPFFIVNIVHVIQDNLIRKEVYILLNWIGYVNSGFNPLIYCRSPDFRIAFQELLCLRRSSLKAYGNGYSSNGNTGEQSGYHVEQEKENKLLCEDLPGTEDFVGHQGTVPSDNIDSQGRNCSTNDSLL
Chain of Muscarinic acetylcholine receptor M1 (Homo sapiens) (P11229 whole entry, looked up): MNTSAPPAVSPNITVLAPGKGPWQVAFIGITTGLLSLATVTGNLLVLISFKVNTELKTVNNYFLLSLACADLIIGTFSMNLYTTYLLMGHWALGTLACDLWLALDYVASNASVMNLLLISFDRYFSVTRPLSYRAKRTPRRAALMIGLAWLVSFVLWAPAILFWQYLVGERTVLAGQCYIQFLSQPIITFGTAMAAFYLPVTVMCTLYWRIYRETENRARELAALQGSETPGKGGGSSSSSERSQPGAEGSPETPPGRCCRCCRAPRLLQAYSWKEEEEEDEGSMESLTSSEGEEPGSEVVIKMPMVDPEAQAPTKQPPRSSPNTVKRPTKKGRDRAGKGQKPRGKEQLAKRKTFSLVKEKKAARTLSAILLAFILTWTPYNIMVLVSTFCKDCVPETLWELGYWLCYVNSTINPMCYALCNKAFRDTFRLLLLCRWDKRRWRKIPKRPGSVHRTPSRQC

CCOC(=O)/C=C(C)/C=C/C=C(C)/C=C/c1c(C)cc(OC)c(C)c1C
not listed: [17] | [18] | [19] | [20]
inactive: all other assays above

C=C[Si]1(C)O[Si](C)(C=C)O[Si](C)(C=C)O[Si](C)(C=C)O1 (configuration not stated)
not listed: [6] | [11] | [13] | [20]
inactive: all other assays above

CCC(=O)Oc1ccc(/C(CC)=C(\CC)c2ccc(OC(=O)CC)cc2)cc1
not listed: [6] | [7] | [16] | [18] | [20]
inactive: all other assays above

O=C(O)C(=O)Cc1ccccc1
not listed: [6] | [9] | [18] | [20]
inactive: all other assays above

CCCCCCCC/C=C/CCCOC(C)=O
not listed: [6] | [10] | [13] | [20]
inactive: all other assays above

CCCCCC[C@@H](O)C/C=C\CCCCCCCC(=O)OC
not listed: [6] | [7] | [11] | [12] | [20]
inactive: all other assays above

CC[C@]12CCCN3CCc4c(n(c5ccccc45)C(=O)C1)[C@@H]32
not listed: [6] | [8] | [10] | [18]
inactive: all other assays above

Cc1ccc([N+](=O)[O-])cc1Cl
not listed: [15] | [17] | [20]
inactive: all other assays above
